# KAT2A inh: blocks human GCN5L2 histone acetyltransferase; Potency, µM (series often up to 58.9 µM), most hits filed as inhibitors; hit rate 0.21% among 390,000; Q92830; GCN5L2 HAT assay, ThioGlo1 CoA-SH fluorescence
#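 qHTS, 1536-well. 20nM enzyme, pH 7.5 HEPES/EDTA/Tween-20 buffer; 15 min compound preinc., RT. Start: 75uM H3(1-25), 70uM AcCoA, 50uM ThioGlo1. Read Ex340/Em540 at t=0 (autofluorescence flag) and t=20 min.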
# NPSR antag: neuropeptide S receptor (human) antagonism, cAMP | Q6W5P4 | AID 1461 | hit rate 1% among 220,000 | Potency, µM (highest dose often 38.3 µM), actives largely listed as inhibitors | CHO-NPSR cells, cAMP TR-FRET, antagonist mode; also: nearly all actives have a fitted effect of over 50% in size
# Target sequence (Q6W5P4 whole entry, looked up): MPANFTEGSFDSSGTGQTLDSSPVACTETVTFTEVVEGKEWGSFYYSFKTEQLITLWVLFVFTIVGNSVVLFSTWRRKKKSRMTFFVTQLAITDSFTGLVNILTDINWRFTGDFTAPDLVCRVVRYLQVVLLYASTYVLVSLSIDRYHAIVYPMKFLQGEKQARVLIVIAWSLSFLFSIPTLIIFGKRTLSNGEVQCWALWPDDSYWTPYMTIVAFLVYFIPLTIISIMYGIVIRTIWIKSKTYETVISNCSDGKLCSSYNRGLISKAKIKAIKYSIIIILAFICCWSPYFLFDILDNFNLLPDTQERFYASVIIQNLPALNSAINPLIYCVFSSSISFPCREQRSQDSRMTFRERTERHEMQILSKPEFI
# JMJD2E inh: inhibitors of human JMJD2E histone demethylase; B2RXH2; JMJD2E catalytic domain, FDH-coupled NADH fluorescence (FDH is formaldehyde dehydrogenase); Potency, µM (doses to about 57.1 µM), most hits filed as inhibitors; hit rate 1.6% among 230,000; AID 2147; active = well fitted inhibition curve with a large enough effect, not every such curve was filed as active; inconclusive = small, poorly fitted or top-dose-only effect, or another doubt; inactive = no such curve, though single readings can be large or run the other way; also: nearly all actives have a fitted effect of over 50% in size
# Target sequence (B2RXH2 1-337 limits assumed): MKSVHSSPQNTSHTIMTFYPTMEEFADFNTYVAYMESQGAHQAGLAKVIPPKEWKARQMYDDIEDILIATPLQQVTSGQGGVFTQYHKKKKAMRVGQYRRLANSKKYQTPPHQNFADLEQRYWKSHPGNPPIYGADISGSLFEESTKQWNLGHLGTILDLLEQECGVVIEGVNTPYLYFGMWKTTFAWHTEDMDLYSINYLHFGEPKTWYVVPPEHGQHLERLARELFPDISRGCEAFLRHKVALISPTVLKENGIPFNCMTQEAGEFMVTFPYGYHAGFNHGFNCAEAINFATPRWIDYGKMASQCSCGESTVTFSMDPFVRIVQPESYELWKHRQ
# Sfp inh: inhibitors of Bacillus subtilis Sfp phosphopantetheinyl transferase | Q9F4F7 | Biochemical Sfp PPTase activity, qHTS | Potency, µM, hits mostly inhibitors | hit rate 3.5% among 310,000 | AID 1490;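 also: the enzyme is Sfp with the accession as filed and its product quenches rhodamine fluorescence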
#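 Reaction rates are the 30-min fluorescence difference (ex 525, em 598 nm) in wells containing 15 nM Sfp, 5 uM rhodamine-CoA and 12.5 uM BHQ-2-YbbR at pH 7.6 with 10 mM MgCl2.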
# Epigenetic reg: epigenetic control regulation, reporter derepression. murine LDR cells, GFP reporter derepression, 30 h. Potency, µM (series often up to 53.9 µM), hits mostly activators. hit rate 0.2% among 280,000. AID 1865; also: nearly all actives have a fitted effect of over 60% in size
#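 GFP-positive cell count by laser-scanning cytometry (objects 20–120 um) after 30 h, 37 C compound exposure of murine LDR cells; reporter is CMV-GFP integrated at a silenced locus, inducible by HDAC or DNMT inhibitors.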
# IMPase Li inh: IMPase inhibition in cells with lithium potentiation. hit rate 0.35% among 210,000. Potency, µM (top dose mostly 59.4 µM), actives largely listed as inhibitors. CHO-M1 cells, IP1 TR-FRET (IP-One), carbachol + lithium;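 also: IP1 builds up when IMPase is blocked and the TR-FRET signal falls; nearly all actives have a fitted effect of over 50% in size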
#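 CHO cells stably expressing M1 receptor (2000/well, cultured 16–30 h) treated 30 min at 37C with compound plus low lithium. Cytosolic IP1 by TR-FRET (665/620 ratio and 620 channel) after 10 min lysis; AC50 by Hill fit.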
# Hits are given with their value; . = inactive; ? = inconclusive; / = not tested or not shown; [ ] = dose if it differs, or a comment. Shown are actives, neighbours in structure and some others; about 3.6% of the full set was active somewhere. Unless noted, calls follow the shape of the dose curve; as a rule, active = well fitted curve in the direction sought with a large enough effect; inconclusive = small, poorly fitted or top-dose-only effect, or another doubt; inactive = no such curve, though single readings can be large; an effect the other way counts as inactive or inconclusive.
SMILES,KAT2A inh,NPSR antag,JMJD2E inh,Sfp inh,Epigenetic reg,IMPase Li inh
CC(=O)N(C1CC(C)C(C#N)(C#N)C1(C#N)C#N)N(C)C (stereo unspecified),.,.,.,10µM,.[10.1 µM],.
CCCn1c(N/N=C\C=C\c2ccccc2)nc2c1c(=O)[nH]c(=O)n2C,.,.,?,.,.,.
COc1ccc(NS(=O)(=O)c2cc([N+](=O)[O-])ccc2N/N=C\c2c(C)[nH]c3ccccc23)cc1,.,.,.,.,10µM,.
COc1ccccc1N1CCN(C(=O)c2ccc3c(c2)N(Cc2cc(C)ccc2C)C(=O)c2ccccc2S3(=O)=O)CC1,.,/,/,/,.,/
CSC(=[SH+])N=N/C(=C1/C=CC=CN1)c1ccccn1.[Cu][Br],/,/,/,/,/,.
Cc1ccc(-c2nn(-c3ccccc3)cc2C2SCC(=O)N2Cc2ccccc2)o1 (stereo unspecified),.,.,?,22µM,.,.
CCc1cc(N2CCOCC2)cc2c1[nH]c1ccccc12,.,.,?,50.1µM,.,.
Nc1c(-c2ccccc2)sc2ccc3ccccc3[n+]12,.,/,/,35.5µM,/,/
Cc1csc(NC(=O)C2CCCC2)n1,.,.,.,79µM,.,.
O=C1C(=O)N(c2cccc(Cl)c2)C(c2ccccc2[N+](=O)[O-])/C1=C(\O)c1ccccc1 (stereo unspecified),.,.,.,22µM,.,.
Cc1cc(N/N=C/c2ccc(N(C)C)cc2)nc(NCc2ccccc2)n1,.,10µM,?,20µM,.,/
Oc1cccc(C=NCc2ccccc2)c1O,.,?,13µM,?,.,.
Cc1cc(/C=C(/C#N)c2nc3ccccc3[nH]2)c(C)n1-c1ccccc1C(=O)O,?,.,.,.,.,.
CC1=CC(=O)C=C(C)C1=NOc1ccccc1[N+](=O)[O-],.,.,.,5.6µM,.,.
C=CCNC(=O)c1ccc2c(=O)n(CCCN3CCCC3=O)c(=S)[nH]c2c1,.,.,.,79.4µM,.,.
O=C(NNC(=S)Nc1ccc(F)c(Cl)c1)c1ccccc1Br,.,.,.,56µM,.,.
O=C(O)CCC(=O)NNc1nc2ccccc2nc1-c1ccccc1,.,.,?,56.2µM,.,.
Cc1cccc(CN2C(=O)c3ccccc3Sc3ccc(C(=O)NC4CCCCC4)cc32)c1,.,/,/,/,.,/
COc1cc(C2C3CN(C)CC=C3C(C#N)=C(N)C2(C#N)C#N)ccc1OC(C)C (stereo unspecified),.,.,?,.,.,.
Cc1cc(C)c2c(N)c(C(=O)N3CCCCCC3)sc2n1,.,.,?,35.5µM,.,.
CC[C@H](C)[C@@H](NC(=O)O[C@@H]1Cc2cc(OC)ccc2O[C@H]1c1cccc(OC)c1)C(=O)OC,/,/,.,.,.,.
CNc1ccc(-c2nc3ccccc3s2)cc1,.,/,/,?,/,/
COC(=O)c1c(NC(C)=O)sc2c1CCCCC2,.,.,.,56.2µM,.,.
Oc1cccc(O)c1O,.,/,/,40µM,/,.
CCNc1ncc2nc(-c3cc(F)cc(F)c3)c(=O)n(-c3ccccc3)c2n1,.,/,/,.,/,?
SMILES,KAT2A inh,NPSR antag,JMJD2E inh,Sfp inh,Epigenetic reg,IMPase Li inh
Cc1occc1C(=O)NCc1nc(-c2ccccc2)no1,.,/,/,.,/,/
CC1=C2[C@H](/C=C(\C)C(=O)O)CC[C@@H](C)[C@H]2CC1,/,/,/,/,/,.
COc1ccc(-c2cn3nc(N4CCCC(C(=O)NCc5ccccc5OC)C4)sc3n2)cc1 (stereo unspecified),.,/,/,/,.,/
CCOC(=O)c1ccc(NC(=S)Nc2cccc(C)n2)cc1,.,.,.,.,.,.
Cc1ccc(C)c(NC(=O)CSc2ncc3c(n2)-c2ccccc2N(Cc2ccccc2C)S3(=O)=O)c1,.,/,/,/,?,/
CCc1cccc2nc3c(c([Si](C)(C)C)c12)Cn1c-3cccc1=O,/,/,?,.,.,.
CC1CCCO1 (stereo unspecified),/,/,/,/,/,.
C=CCn1c(=O)n(C2OC(CO)C(O)C2O)c2nc(N)[nH]c(=O)c21 (stereo unspecified),.,/,/,.,/,/
CN(C)S(=O)(=O)c1cccc(NC(=S)N/N=C/C(c2ccccc2)c2ccccc2)c1,.,.,?,?,.,.
CC(=O)NC(=S)Nc1ccc(-c2nc3ccc(C)cc3s2)cc1,.,10µM,?,.,.,14µM
O=C(C[n+]1ccccc1)Nc1c(Cl)cc(Cl)cc1Cl,.,.,.,20µM,?,.
CCOC(=O)/C=c1\s/c(=C\c2ccc3cc(OC)ccc3c2)c(=O)n1CC(=O)NCc1ccc2c(c1)OCO2,.,.,.,.,7.94µM,.
Cc1cccc2cc(C#N)c(SCC(=O)N3CCC(C)CC3)nc12,.,?,.,.,.,.
CC(C)c1onc(-c2c(Cl)cccc2Cl)c1COc1ccc(/C=C/c2cccc(C(=O)O)c2)c(Cl)c1,12.6µM,/,/,.,/,/
Cc1cccc(C)c1OCC(=O)N[C@@H](Cc1ccccc1)[C@@H](O)C[C@H](Cc1ccccc1)NC(=O)[C@H](C(C)C)N1CCCNC1=O,.,/,/,.,/,/
N#Cc1cccc(NC(=O)C2CCN(S(=O)(=O)c3ccc4[nH]c(=O)ccc4c3)CC2)c1,.,/,/,/,.,/
C[C@H](Br)C(=O)Nc1ccc(C(=O)O)c(O)c1,/,/,/,/,/,.
O=C(Nc1ccccc1)C1Cc2ccccc2CN1C(=O)c1ccco1 (stereo unspecified),.,.,.,?,.,.
CSc1ccccc1OCc1cc(C(=O)N(C)Cc2ccc3nsnc3c2)no1,.,/,/,.,/,/
CC(C)C1Oc2ccccc2N(CC(=O)N(C)C2CCCCC2)C1=O (stereo unspecified),.,/,/,.,/,/
O=C(NCCc1ccccc1Cl)c1sc2ncccc2c1-n1cccc1,.,/,/,/,.,/
CC(=O)Nc1c(O)nc(SCC(=O)Nc2nnc(SCc3ccccc3)s2)[nH]c1=O,.,.,.,35µM,.,.
CCc1nn(CC(=O)N2CCCCC2)c(=O)c2cc3sc(C)cc3n12,.,/,/,/,.,/
Cc1ccc(/C=N/n2c(-c3cccnc3)n[nH]c2=S)s1,.,.,.,35µM,.,.
O=[N+]([O-])c1ccc(C2=Nn3c(Cn4nnc5ccccc54)nnc3SC2)cc1,.,.,.,20µM,.,/
SMILES,KAT2A inh,NPSR antag,JMJD2E inh,Sfp inh,Epigenetic reg,IMPase Li inh
COC(=O)/C=C1\OC(c2ccccc2)=CC1=O,.,.,.,20µM,.,.
CC(=O)Oc1cc(OC(C)=O)c2c(=O)cc(-c3ccc(OC(C)=O)c(OC(C)=O)c3)oc2c1,/,/,?,.,.,.
CCN1CCN(C(=S)c2ccc(OCC(=O)NCc3ccccc3)cc2)CC1,.,.,.,22µM,.,.
COC(=O)c1c(NC(=O)/C=C/C(=O)O)sc(C)c1-c1ccc(C(C)C)cc1,.,12.6µM,.,.,.,.
Cc1ccc(C(=O)Nc2cccc(OCc3cc(=O)n4c5c(sc4n3)CCCC5)c2)cc1,.,/,/,/,?,/
CCCCC/C=C\C[C@@H](O)/C=C/C=C\C/C=C\CCCC(=O)O,.,/,.,.,.,.
c1ccc(Cc2nn3c(Cn4nnc5ccccc54)nnc3s2)cc1,.,.,.,35.5µM,.,.
CCCc1nc2ccccc2c(=O)n1/N=C/c1ccc(O)cc1O,.,.,32µM,.,.,.
CSc1nc(Nc2ccc(Cl)cc2)c(C#N)c(=O)[nH]1,.,/,/,.,/,/
O=C(c1ccccc1)c1coc2c1C(=O)c1ccccc1C2=O,.,?,.,?,?,.
CO/N=C\[C@@H](NS(=O)(=O)c1ccc(C)cc1)[C@H](C)/C=C\CC(=O)OC,/,/,/,.,.[10.1 µM],/
Cc1ccc(-c2n[nH]c(=S)n2/N=C/c2ccc(C)o2)cc1,.,.,.,71µM,.,.

# Screening data: PubChem BioAssay, National Center for Advancing Translational Sciences (NCATS)
